Bioassay records: PubChem BioAssay, National Center for Advancing Translational Sciences (NCATS)
LASV entry inh = blocks Lassa virus binding to or entry into cells; Lassa virus pseudotype entry inhibition, cell reporter; Potency, µM (doses to about 37.9 µM), inactives show at the highest dose activity change, negative = inhibition, usual class: inhibitors; 300,000 compounds, 1.2% hits; calls by dose curve; tested in HEK293 cells; note: potency is the fitted concentration of half-maximal effect; nearly all actives have a fitted effect of over 50% in size
FMDV antiviral = blocks foot and mouth disease virus; FMDV antiviral cell-based qHTS; Potency, µM (top dose mostly 57.9 µM), for inactives: at the highest dose activity change, negative = inhibition, usual class: inhibitors; 410,000 compounds, 1.2% hits; AID 1159524; calls by dose curve; tested in HEK293T cells; note: read-out not given here; potency is the fitted concentration of half-maximal effect; nearly all actives have a fitted effect of over 45% in size
Marburg entry inh = Marburg virus entry inhibition | Marburg virus pseudotyped entry inhibition, cell reporter | Potency, µM (doses to about 37.8 µM), inactives show at the top dose activity change, negative = inhibition, actives largely listed as inhibitors | 300,000 compounds, 1.8% hits; calls by dose curve; tested in HEK293 cells; note: potency is the fitted concentration of half-maximal effect
HCMV antiviral = blocks human cytomegalovirus replication. HFF cells, HCMV-luciferase reporter, 72 h; stronger effect = lower value. activity change, negative = inhibition, % at 57.5 µM. 410,000 compounds, 4.5% hits; in the data active = activity change below about -60%; inconclusive = no clear call, values can overlap the other calls; inactive = above about -39%
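Compounds were evaluated in HFFs infected with an HCMV luciferase reporter virus (MOI 1 PFU/cell). Luciferase in lysates collected 72 h post infection served as the replication measure.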
An asterisk follows results filed as active; ? = inconclusive; / = no result shown; [ ] = another dose, or the depositor's remark. Shown are actives, neighbours in structure and some others; about 6.2% of the full set was active somewhere. % is set by controls: 0 for no effect and ±100 for the full control effect.

SMILES	LASV entry inh	FMDV antiviral	Marburg entry inh	HCMV antiviral
Cc1ccc(NC(=O)c2cc(CC(C)C)nc3ccccc23)cc1	-19%[46.1 µM]	-6%	?	-70*
Cc1ccccc1/C=C/C(=O)c1ccc([N+](=O)[O-])o1	/	22µM*	/	-103*
Cc1cccc(-n2cc(-c3ccc([N+](=O)[O-])cc3)[nH]c2=S)c1	?	23%	3%	-10
CCC(C(=O)Nc1ccsc1C(=O)OC)c1ccccc1 (stereo unspecified)	15%	?	10%[46.1 µM]	-67*
O=C1CCC[C@H]2[C@@H](Cc3ccccc3)[C@H](NCc3ccccc3)CC[C@]23CCCN13	/	/	/	-9
CCOc1ccc2[nH]c(=O)c(CN(CCO)Cc3nnnn3CCc3ccccc3)cc2c1	10%	-18%	1%	21
CCOC(=O)c1c(NC(=O)COC(=O)c2nccnc2N)sc2c1CCC2	/	-38%	/	34
CCCCNC(=O)CCn1nc(-c2ccccc2)c2ccccc2c1=O	/	14%	/	/
COc1ccccc1C=NN=Cc1ccccc1O	?	17%	?	84
CCOc1ccc(-c2cc(C(=O)O)c3ccccc3n2)cc1	12µM*	?	21µM*	69
O=C1OCc2ccc(NC(=O)c3c(F)cccc3Cl)cc21	1%[46.1 µM]	29%	?	-85*
Cc1oncc1C(=O)Nc1ccc(C(F)(F)F)cc1	?	28%	7.1µM*	-69*
COc1ccc2c(c1)[C@@]1(OCCC=C[C@@H]1C)C(=O)N2CC1CC1	/	/	-7%[14.2 µM]	/
C=CCN(c1ccccc1)S(=O)(=O)c1cccc(C(=O)Nc2cc(C)ccn2)c1	18µM*	16%	8.9µM*	?
C[C@@H]1CCCCO[C@H](CN(C)C(=O)CCC(F)(F)F)[C@H](C)CN([C@@H](C)CO)C(=O)c2cc(NS(=O)(=O)c3ccc(Cl)cc3)ccc2O1	/	/	/	13
N#CC(C#N)=C1C=CC=CN1/C(=C\c1ccco1)C(=O)c1ccc(Cl)cc1	?	?	?	-97*
Cn1cc(CN2CCOc3ccc(C(O)C4CCCCC4)cc3C2)cn1 (stereo unspecified)	/	-29%	/	/
Oc1ccc(C[C@H]2CN([C@@H](Cc3cccc(O)c3)CN3CCC[C@@H]3CN3C(=S)NC[C@@H]3Cc3ccccc3)C(=S)N2CC2CCCCC2)cc1	/	?	/	-72*
O=C(c1cccc(Cl)c1)C1CCCN(Cc2cccc3cnccc23)C1 (stereo unspecified)	-7%	?	?	-71*
O=C(NNc1nc(-c2ccccc2)cs1)c1ccc(F)cc1	10%	7%	-1%	-80*
O=C(Cn1ncc(Cl)c(Cl)c1=O)N1CCN(Cc2ccccc2)CC1	/	?	/	-83*
CCCc1ccc(Oc2cc(C)nc(N3CCOCC3)n2)cc1	?	-1%	-19%	-28
COc1cc2ncnc(NCc3ccc(F)cc3)c2cc1OC	?	-1%	?	-6
O=C(NCc1ccc2c(c1)OCO2)C1CCC(CNc2c(N3CCCC3)c(=O)c2=O)CC1 (stereo unspecified)	/	-4%	-2%	-84*
Cc1ccc(C(=O)/C=C/c2cc(C#N)n(C)c2C)cc1	1%	-25%	-5%[46.1 µM]	-85*
SMILES	LASV entry inh	FMDV antiviral	Marburg entry inh	HCMV antiviral
CC(=O)c1ccc(S(=O)(=O)N2CCN(C(=O)C(=O)c3cccc(C(F)(F)F)c3)CC2)cc1	/	/	/	-16
COC1(OC)C=CC(=O)C=C1NC(=O)c1ccccc1OC(C)=O	/	?	/	-78*
COC(=O)c1cccc(CN2C(=O)SC(Nc3ccc(Br)cc3)C2=O)c1 (stereo unspecified)	-26%[46.1 µM]	-10%	6%[46.1 µM]	3
O=C(CCN1C(=O)/C(=C\c2ccccc2)SC1=S)NNC(=O)c1cccnc1	?	0%	?	-62*
CC(=O)Oc1ccc(C2=Cc3ccc(OC(C)=O)cc3OC2C)cc1 (stereo unspecified)	6.3µM*	7%	?	?
CC(=O)NCC1CCCN(C(=O)c2oc3c(F)cccc3c2C)C1 (stereo unspecified)	/	19%	/	-101*
CCC(=NCC1CCCO1)c1c(O)n(-c2ccccc2)c(=O)[nH]c1=O (stereo unspecified)	?	-6%	16%	-8
O=c1[nH]c(SCc2nc3ccccc3c(=O)n2-c2ccccc2C(F)(F)F)nc2ccccc12	-22%	18µM*	4%	?
O=C(O)C(S)[C@@H](S)C(=O)O (stereo partly specified)	/	0%	/	/
Cc1cc(C)cc(NC(=O)Cn2cc(C(=O)c3cccs3)c3ccccc32)c1	?	-23%	?	?
O=C(c1cccs1)c1cn(CCOc2ccccc2Cl)c2ccccc12	-1%[46.1 µM]	-23%	4%[46.1 µM]	-1
CC1=CN2C(=N)/C(=C/c3ccco3)C(=O)N=C2S1	?	-71%	?	67
Cc1c2cnn(CC(=O)N3CCOCC3)c(=O)c2c(C)n1Cc1ccc(F)cc1	/	/	/	-5
Cc1cc(C)cc(NC(=O)CC(C)n2nc(C)cc2C)c1 (stereo unspecified)	-4%[46.1 µM]	-5%	/	-11
COc1ccc([C@]23Cc4ccccc4[C@H](O2)C2=C(CC(C)(C)CC2=O)O3)cc1	/	/	6%[14.2 µM]	/
CCOC(=O)c1[nH]c(C)c(CCC(=O)NC(C)c2ccccc2)c1C (stereo unspecified)	-6%[46.1 µM]	-4%	/	-2
NC(=O)c1ccsc1NC(=O)COC(=O)/C=C/c1ccccc1[N+](=O)[O-]	12%	32µM*	?	-8
Nc1cc(=O)[nH]c(=O)n1Cc1ccccc1	0%	14%	1%	3
O=C1C2=C(Nc3ccccc3SC2c2ccc(C(F)(F)F)cc2)c2ccccc21 (stereo unspecified)	?	?	?	-99*
CCCc1nn2c(=O)cc(COC(=O)c3ccc(NC(=O)COc4ccccc4F)cc3)nc2s1	4%[46.1 µM]	-7%	/	-33
Cc1nnc(SCC(=O)N2c3ccccc3C(C)(c3ccccc3)CC2(C)C)s1 (stereo unspecified)	?	40µM*	?	-62*
OC[C@H]1OC([S-])[C@H](O)[C@@H](O)[C@@H]1O.[Au+] (stereo partly specified)	/	0%	/	/
COc1ccccc1C(=O)NCCC(=O)NCCC12CC3CC(CC(C3)C1)C2	-17%	0%	-22%	-18
CCc1ccc(S(=O)(=O)NCCc2csc(-c3ccccc3)n2)s1	10%	/	?	-63*
Cc1ccc(OCC(=O)Nc2ccc(S(=O)(=O)Nc3cc(C)nc(C)n3)cc2)c(Br)c1	-1%[46.1 µM]	45%	/	23
O=S(=O)(Cc1cc(Cl)nc(-c2ccncc2)n1)c1ccccc1	-7%	-8%	?	-66*
CC1(C(=O)NS(=O)(=O)c2cccc(OC(F)F)c2)CCN1C(=O)Cc1cccs1 (stereo unspecified)	/	-5%	/	-15
COc1ccc(OC)c(CN2CCN(S(=O)(=O)c3ccc(NC(C)=O)cc3)CC2)c1	-14%	-4%	-17%[46.1 µM]	-18
O=C1COc2ccc(-c3cc(-c4ccccc4)c4c(n3)-c3cc(Cl)ccc3OC4)cc2N1	-18%[46.1 µM]	-10%	8%[46.1 µM]	17
